Results as given in PMC9911399, “Two distinct binding modes provide the RNA-binding protein RbFox with extraordinary sequence specificity”.
Changes are numbered by the printed parent chain; changes in the protein carry UniProt numbers. Whole data set: some 16,000 sequences, median “ka relative to ugcaugu” near 0.096, cut for the highest 2% near 0.35. What follows is part of a selection rich in the highest values, with near analogues and random picks from the rest.

T1: RBFOX1 RRM RbFoxmut (Fox-RRM*) (Homo sapiens, UniProt Q9NWB1 109-208, R118D;E147R;N151S;E152T)
T1 sequence: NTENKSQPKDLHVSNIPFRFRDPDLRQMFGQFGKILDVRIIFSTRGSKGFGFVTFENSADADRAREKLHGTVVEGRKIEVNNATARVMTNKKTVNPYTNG

B1: CGCUCCU (DNA:RNA)
RNA: GGGAGACCGGAAUUCAGAUUGUCCCGCUCCUUUAAAUCCCGUCGUAGCCACCA
DNA 1: CAATCTGAATTCCGGTCTCCC
DNA 2: TGGTGGCTACGACGGGATT
B2: GGAGGUA (DNA:RNA)
RNA: B1 RNA with C25G, C27A, U28G, C29G, C30U, U31A
DNA 1: CAATCTGAATTCCGGTCTCCC
DNA 2: TGGTGGCTACGACGGGATT
B3: GGCCGUU (DNA:RNA)
RNA: B1 RNA with C25G, U28C, C29G, C30U
DNA 1: CAATCTGAATTCCGGTCTCCC
DNA 2: TGGTGGCTACGACGGGATT
B4: GUUUUCU (DNA:RNA)
RNA: B1 RNA with C25G, G26U, C27U, C29U
DNA 1: CAATCTGAATTCCGGTCTCCC
DNA 2: TGGTGGCTACGACGGGATT
B5: AGAACGU (DNA:RNA)
RNA: B1 RNA with C25A, C27A, U28A, C30G
DNA 1: CAATCTGAATTCCGGTCTCCC
DNA 2: TGGTGGCTACGACGGGATT
B6: GAACGUG (DNA:RNA)
RNA: GGGAGACCGGAAUUCAGAUUGUCCGAACGUGUUAAAUCCCGUCGUAGCCACCA
DNA 1: CAATCTGAATTCCGGTCTCCC
DNA 2: TGGTGGCTACGACGGGATT
B7: GGGAACG (DNA:RNA)
RNA: B1 RNA with C25G, C27G, U28A, C29A, U31G
DNA 1: CAATCTGAATTCCGGTCTCCC
DNA 2: TGGTGGCTACGACGGGATT
B8: GAGAACG (DNA:RNA)
RNA: B6 RNA with A27G, C28A, G29A, U30C
DNA 1: CAATCTGAATTCCGGTCTCCC
DNA 2: TGGTGGCTACGACGGGATT
B9: UGAACGU (DNA:RNA)
RNA: B1 RNA with C25U, C27A, U28A, C30G
DNA 1: CAATCTGAATTCCGGTCTCCC
DNA 2: TGGTGGCTACGACGGGATT
B10: AGGAACG (DNA:RNA)
RNA: B1 RNA with C25A, C27G, U28A, C29A, U31G
DNA 1: CAATCTGAATTCCGGTCTCCC
DNA 2: TGGTGGCTACGACGGGATT
B11: AGGACCG (DNA:RNA)
RNA: B1 RNA with C25A, C27G, U28A, U31G
DNA 1: CAATCTGAATTCCGGTCTCCC
DNA 2: TGGTGGCTACGACGGGATT
B12: GUGAACG (DNA:RNA)
RNA: B6 RNA with A26U, A27G, C28A, G29A, U30C
DNA 1: CAATCTGAATTCCGGTCTCCC
DNA 2: TGGTGGCTACGACGGGATT
B13: CAGAACG (DNA:RNA)
RNA: B1 RNA with G26A, C27G, U28A, C29A, U31G
DNA 1: CAATCTGAATTCCGGTCTCCC
DNA 2: TGGTGGCTACGACGGGATT
B14: UGGACAG (DNA:RNA)
RNA: B1 RNA with C25U, C27G, U28A, C30A, U31G
DNA 1: CAATCTGAATTCCGGTCTCCC
DNA 2: TGGTGGCTACGACGGGATT
B15: CCUUCUU (DNA:RNA)
RNA: B1 RNA with G26C, C27U, C30U
DNA 1: CAATCTGAATTCCGGTCTCCC
DNA 2: TGGTGGCTACGACGGGATT
B16: UCGGAUG (DNA:RNA)
RNA: B6 RNA with G25U, A26C, A27G, C28G, G29A
DNA 1: CAATCTGAATTCCGGTCTCCC
DNA 2: TGGTGGCTACGACGGGATT
B17: GAAGCGU (DNA:RNA)
RNA: B6 RNA with C28G, G29C, U30G, G31U
DNA 1: CAATCTGAATTCCGGTCTCCC
DNA 2: TGGTGGCTACGACGGGATT
B18: GCCAUGU (DNA:RNA)
RNA: B1 RNA with C25G, G26C, U28A, C29U, C30G
DNA 1: CAATCTGAATTCCGGTCTCCC
DNA 2: TGGTGGCTACGACGGGATT
B19: GUUUUUU (DNA:RNA)
RNA: B1 RNA with C25G, G26U, C27U, C29U, C30U
DNA 1: CAATCTGAATTCCGGTCTCCC
DNA 2: TGGTGGCTACGACGGGATT
B20: CGCAUUG (DNA:RNA)
RNA: B1 RNA with U28A, C29U, C30U, U31G
DNA 1: CAATCTGAATTCCGGTCTCCC
DNA 2: TGGTGGCTACGACGGGATT
B21: CCGCAUG (DNA:RNA)
RNA: B6 RNA with G25C, A26C, A27G, G29A
DNA 1: CAATCTGAATTCCGGTCTCCC
DNA 2: TGGTGGCTACGACGGGATT
B22: CCCCGCA (DNA:RNA)
RNA: B1 RNA with G26C, U28C, C29G, U31A
DNA 1: CAATCTGAATTCCGGTCTCCC
DNA 2: TGGTGGCTACGACGGGATT
B23: CGCAUGU (DNA:RNA)
RNA: B1 RNA with U28A, C29U, C30G
DNA 1: CAATCTGAATTCCGGTCTCCC
DNA 2: TGGTGGCTACGACGGGATT
B24: GCAUAGU (DNA:RNA)
RNA: B1 RNA with C25G, G26C, C27A, C29A, C30G
DNA 1: CAATCTGAATTCCGGTCTCCC
DNA 2: TGGTGGCTACGACGGGATT
B25: GCAUGUU (DNA:RNA)
RNA: B6 RNA with A26C, C28U, G31U
DNA 1: CAATCTGAATTCCGGTCTCCC
DNA 2: TGGTGGCTACGACGGGATT
B26: GCAAUGU (DNA:RNA)
RNA: B6 RNA with A26C, C28A, G29U, U30G, G31U
DNA 1: CAATCTGAATTCCGGTCTCCC
DNA 2: TGGTGGCTACGACGGGATT

Molecular target: T1, RBFOX1 RRM RbFoxmut (Fox-RRM*)
Test: EMSA; HiTS-Eq, 1 nM pool, 10 min; buffer printed only for the single-RNA assays: 10 mM Tris pH 7.5, 150 mM NaCl, 3.4 mM EDTA, 0.001% NP-40, 30 C
Conditions: tags: His6 N-terminal (pET28a); label: 5' 32P
Summary of the method: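 Relative association constants, normalised to the cognate motif, were derived by comparing read counts of each RNA species with those of the control reaction. The RNA sequenced was the free fraction, separated by 8% native PAGE after a 10 min equilibration in 50 µL of 1 nM 5′-radiolabelled RNA (7 randomized nucleotides) with increasing concentrations of purified wild-type or mutant RbFox RRM.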

First: B1
Second: B2
The binding signal of the first is lower: 0.0521 KA relative to UGCAUGU for the first, 0.121 KA relative to UGCAUGU for the second.

First: B3
Second: B4
The binding signal of the first is higher: 0.0754 KA relative to UGCAUGU for the first, 0.0724 KA relative to UGCAUGU for the second.

First: B5
Second: B6
The binding signal of the first is lower: 0.149 KA relative to UGCAUGU for the first, 0.226 KA relative to UGCAUGU for the second.

First: B7
Second: B8
The binding signal of the first is higher: 0.472 KA relative to UGCAUGU for the first, 0.347 KA relative to UGCAUGU for the second.

Compared with B9, B10 is higher in binding signal: 0.242 KA relative to UGCAUGU for the first, 0.576 KA relative to UGCAUGU for the second.

First: B11
Second: B12
The binding signal of the first is lower: 0.183 KA relative to UGCAUGU for the first, 0.538 KA relative to UGCAUGU for the second.

First: B13
Second: B14
The binding signal of the first is higher: 0.168 KA relative to UGCAUGU for the first, 0.0526 KA relative to UGCAUGU for the second.

First: B15
Second: B16
The binding signal of the first is lower: 0.0561 KA relative to UGCAUGU for the first, 0.119 KA relative to UGCAUGU for the second.

Compared with B17, B18 is higher in binding signal: 0.0921 KA relative to UGCAUGU for the first, 0.188 KA relative to UGCAUGU for the second.

First: B19
Second: B20
The binding signal of the first is lower: 0.0932 KA relative to UGCAUGU for the first, 0.179 KA relative to UGCAUGU for the second.

First: B21
Second: B22
The binding signal of the first is higher: 1.13 KA relative to UGCAUGU for the first, 0.118 KA relative to UGCAUGU for the second.

First: B23
Second: B24
The binding signal of the first is higher: 1.08 KA relative to UGCAUGU for the first, 0.192 KA relative to UGCAUGU for the second.

Compared with B25, B26 is lower in binding signal: 0.776 KA relative to UGCAUGU for the first, 0.12 KA relative to UGCAUGU for the second.
